{"source": "PubChem BioAssay (Tox21)", "note": "Records with an inconclusive call do not appear. Active and inactive are the calls of the source. Calls come from the whole dose curve; as a rule, active = well fitted cell-killing curve with a large enough effect in the repeat runs; inconclusive = weak or mixed curves, or effect the other way; inactive = no such curve, though single readings can be large or run the other way. % is set by controls: 0 for no effect and ±100 for the full control effect."}
{"test": "qHTS assay to identify small molecule antagonists of the sonic hedgehog signaling (Shh) pathway - cell viability counter screen (AID 1259367); note: nearly all actives have a fitted effect of over 55% in size", "settings": "NIH/3T3 Gli1-Luc viability, CellTiter-Fluor, 24 h; series mostly up to 92.4 µM; viability change, negative = cytotoxic: at the top concentration", "source_text": "National Center for Advancing Translational Sciences [NCATS]\nNIH Chemical Genomics Center [NCGC]\nU.S. Environmental Protection Agency [EPA]\nNational Institutes of Environmental Health Sciences [NIEHS]\nNational Toxicology Program [NTP]\nU.S. Food and Drug Administration [FDA]\nThe sonic hedgehog (Shh) pathway is essential for normal embryonic development. Dysregulation of the Shh pathway can cause severe developmental defects in organs. Therefore chemicals that interfere with the pathway are potential developmental toxicants. A cell line designated 3T3Gli1-Luc (DMB/OARSA/CFSAN/FDA, Laurel, MD), a NIH/3T3 derived clone containing stably integrated Gli1-Luc reporter is used to detect chemical interference of the Shh pathway, by changes in the expression of the firefly Luc gene under the control of the Gli1 transcriptional response element. This cell line was used to screen Tox21 libraries for identifying and prioritizing the potential developmental toxicants that interfere Shh pathway. Conditioned medium-stimulated mode was used to screen for chemicals inhibiting Shh signaling. The cytotoxicity of the compounds was tested in parallel by measuring the cell viability using CellTiter-Fluor assay system (Promega, Madison, WI) in the same wells.\nTox21 Assay Protocol Summary:\n3T3 Gli1-Luc cells were dispensed at 2,000 per well in 5uL of culture medium into white solid bottom 1536-well plates (Greiner Bio-One, Monroe, NC) using a Multidrop Combi (Thermo Scientific, Waltham, MA) dispenser. The assay plates were incubated at 37 C and 5% CO2 for 4hr, and then 23nL of compounds dissolved in DMSO and positive control were transferred using a Pintool station (Wako, San Diego, CA). The compound transfer was followed by the addition of 1ul conditioned medium or assay buffer using two separate tips of Flying Reagent Dispenser (FRD, Aurora Discovery, San Diego, CA). The assay plates were incubated at 37C and 5% CO2 for 24hr. For viability read, after 23hr of compound treatment, 1uL of CellTiter-Fluor reagent (Promega Corporation, Madison, WI) was added to each well of the assay plates using Flying Reagent Dispenser (FRD, Aurora Discovery, San Diego, CA) and incubated the assay plates at 37C for 1hr. The fluorescence signal was quantified using a ViewLux plate reader (Perkin Elmer, Shelton, CT)."}
{"molecule": "Cc1c(Cl)cccc1Cl", "viability change, negative = cytotoxic": "-0.922% (inactive)"}
{"molecule": "O=C(CCCCC(=O)Nc1c(I)cc(I)c(C(=O)O)c1I)Nc1c(I)cc(I)c(C(=O)O)c1I", "viability change, negative = cytotoxic": "1.26% [at 42.5 µM] (inactive)"}
{"molecule": "CC(N)CCCC(C)(C)O", "note": "(stereo not given)", "viability change, negative = cytotoxic": "0.617% [at 42.5 µM] (inactive)"}
{"molecule": "CCCCSCCCC", "viability change, negative = cytotoxic": "-0.218% (inactive)"}
{"molecule": "NCc1ccc(S(N)(=O)=O)cc1", "viability change, negative = cytotoxic": "1.9% [at 42.5 µM] (inactive)"}
{"molecule": "O=[N+]([O-])c1c(Cl)cc(Cl)cc1Cl", "viability change, negative = cytotoxic": "1.1% (inactive)"}
{"molecule": "COP(=O)(O)OP(=O)(O)OC", "viability change, negative = cytotoxic": "3.41% (inactive)"}
{"molecule": "COc1ccc2c(c1)c1c3n2CCN(C)C3=NCC1", "viability change, negative = cytotoxic": "1.57% [at 42.5 µM] (inactive)"}
{"molecule": "O=C(O)CNC(=O)CNC(=O)CNC(=O)CSC(=O)c1ccccc1", "viability change, negative = cytotoxic": "1.23% [at 42.5 µM] (inactive)"}
{"molecule": "C=CCOC(=O)CCCCCC", "viability change, negative = cytotoxic": "-2.3% (inactive)"}
{"molecule": "C=C(C)c1cccc(C(C)(C)N=C=O)c1", "viability change, negative = cytotoxic": "-0.119% (inactive)"}
{"molecule": "C=CCSSCCC", "viability change, negative = cytotoxic": "0.98% (inactive)"}
{"molecule": "CC(=O)CCC1=C(C)CCCC1(C)C", "viability change, negative = cytotoxic": "-5.67% (inactive)"}
{"molecule": "COc1cc(/C=C/C(N)=O)cc(OC)c1OC", "viability change, negative = cytotoxic": "0.112% [at 42.5 µM] (inactive)"}
{"molecule": "Cc1c(NC(=O)c2cccnc2)c(=O)n(-c2ccccc2)n1C", "viability change, negative = cytotoxic": "-0.542% [at 42.5 µM] (inactive)"}
{"molecule": "CCC(C(=O)OCCN1CCOC(c2ccccc2)C1C)c1ccccc1", "note": "(stereo not given)", "viability change, negative = cytotoxic": "3.02% [at 42.5 µM] (inactive)"}
{"molecule": "ONc1ccccc1", "viability change, negative = cytotoxic": "-3.15% (inactive)"}
{"molecule": "O=C(O)c1cc2ccccc2nc1C(=O)O", "viability change, negative = cytotoxic": "-2.22% (inactive)"}
{"molecule": "CC(O)CC(C)O", "note": "(stereo not given)", "viability change, negative = cytotoxic": "-4.32% (inactive)"}
{"molecule": "COc1nc(N)nc2nc[nH]c12", "viability change, negative = cytotoxic": "-4.31% (inactive)"}
{"molecule": "CCCCOC(=O)[C@H](C)O", "viability change, negative = cytotoxic": "1.06% (inactive)"}
{"molecule": "c1ccc(B(c2ccccc2)c2ccccc2)cc1", "viability change, negative = cytotoxic": "-7.12% (inactive)"}
{"molecule": "[O-][n+]1cccc(/C(Cl)=N/OC[C@@H](O)CN2CCCCC2)c1", "viability change, negative = cytotoxic": "1.44% [at 42.5 µM] (inactive)"}
{"molecule": "CCNC(=O)NCc1cccc(Cl)c1", "viability change, negative = cytotoxic": "-0.192% [at 42.5 µM] (inactive)"}
{"molecule": "CC(C)C1OCCN1CCOC(=O)NCCCCCCNC(=O)OCCN1CCOC1C(C)C", "note": "(stereo not given)", "viability change, negative = cytotoxic": "-0.285% (inactive)"}
{"molecule": "CCN(CC)CCN", "viability change, negative = cytotoxic": "6.23% [at 42.5 µM] (inactive)"}
{"molecule": "O=C(NCN1CCOCC1)c1cnccn1", "viability change, negative = cytotoxic": "0.613% [at 42.5 µM] (inactive)"}
{"molecule": "CN1C[C@@H]2C[C@H]1CN2c1cc2c(cc1F)c(=O)c(C(=O)O)cn2C1CC1", "viability change, negative = cytotoxic": "0.743% [at 19 µM] (inactive)"}
{"molecule": "CC(=O)OC(C)=O", "viability change, negative = cytotoxic": "0.546% (inactive)"}
{"molecule": "CCOC(=O)CC1(C)OCC(C)O1", "note": "(stereo not given)", "viability change, negative = cytotoxic": "1.48% (inactive)"}
{"molecule": "CC1CC(=O)CC(C)(C)C1", "note": "(stereo not given)", "viability change, negative = cytotoxic": "4.53% (inactive)"}
{"molecule": "CN(C)CCOC(=O)C(c1ccccc1)C1(O)CCCC1", "note": "(stereo not given)", "viability change, negative = cytotoxic": "-13.9% [at 42.5 µM] (inactive)"}
{"molecule": "N[C@@H](Cc1ccc(O)cc1)C(=O)O", "viability change, negative = cytotoxic": "0.133% [at 8.39 µM] (inactive)"}
{"molecule": "C=CC/C=C/C", "viability change, negative = cytotoxic": "1.32% (inactive)"}
{"molecule": "CC(C)[C@H]1CC[C@H](C)C[C@@H]1O", "viability change, negative = cytotoxic": "-9.91% (inactive)"}
{"molecule": "COC(=O)c1ccccc1C(=O)O", "viability change, negative = cytotoxic": "-0.187% (inactive)"}
{"molecule": "CCO", "viability change, negative = cytotoxic": "-0.367% (inactive)"}
{"molecule": "C/C=C(\\C)C(C)=O", "viability change, negative = cytotoxic": "0.605% (inactive)"}
{"molecule": "O=C(CN1CCNCC1)NC1CCCCC1", "viability change, negative = cytotoxic": "-1.54% [at 42.5 µM] (inactive)"}
{"molecule": "O=C1c2ccccc2C(=O)c2cc(Cl)ccc21", "viability change, negative = cytotoxic": "1.09% [at 8.39 µM] (inactive)"}
